G9a inh: inhibitors of human histone lysine methyltransferase G9a; Q96KQ7; Potency, µM (series often up to 102 µM), hits mostly inhibitors; AID 504332; G9a H3K9 monomethylation, AlphaScreen, 2 h; 350,000 tested, 8.8% active; also: nearly all actives have a fitted effect of over 75% in size
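Using a bead-based AlphaScreen, monomethylated H3K9 product from 2 h room-temperature reactions (G9a 20 nM, peptide 500 nM, SAM 20 uM) was detected with 0.5 ug/mL rabbit anti-H3K9me1 antibody.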
JMJD2A Tudor inh: blocks the human JMJD2A Tudor domain; O75164; 390,000 tested, 4.4% active; AlphaScreen JMJD2A-Tudor / H3K4me3 peptide binding; Potency, µM (highest dose often 114 µM), actives largely listed as inhibitors; also: nearly all actives have a fitted effect of over 50% in size
Six1-Eya2 blk: inhibitors of human Six1/Eya2 interaction. AlphaScreen GST-Six1/His-Eya2 binding, biochemical; active compounds read low. activity change, % (no concentration beside the values). 360,000 tested, 0.56% active; in the data active = activity change below about -65%; inconclusive = mostly about -30% to -63%
Target sequence (O00167 whole entry, looked up): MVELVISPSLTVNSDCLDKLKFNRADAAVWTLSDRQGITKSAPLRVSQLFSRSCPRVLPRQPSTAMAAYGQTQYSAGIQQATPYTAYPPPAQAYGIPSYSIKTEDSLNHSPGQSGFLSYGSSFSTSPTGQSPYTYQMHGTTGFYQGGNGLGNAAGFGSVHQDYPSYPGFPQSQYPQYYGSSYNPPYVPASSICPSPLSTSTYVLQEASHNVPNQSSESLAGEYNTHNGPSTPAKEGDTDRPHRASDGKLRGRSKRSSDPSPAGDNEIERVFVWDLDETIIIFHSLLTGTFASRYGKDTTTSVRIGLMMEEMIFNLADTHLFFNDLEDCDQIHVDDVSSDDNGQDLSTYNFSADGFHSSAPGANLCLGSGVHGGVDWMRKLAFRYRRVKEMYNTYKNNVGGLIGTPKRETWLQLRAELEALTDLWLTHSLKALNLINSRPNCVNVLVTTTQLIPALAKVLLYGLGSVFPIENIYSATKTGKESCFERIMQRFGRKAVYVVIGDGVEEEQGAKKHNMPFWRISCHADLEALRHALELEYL
Target sequence (Q15475 whole entry, looked up): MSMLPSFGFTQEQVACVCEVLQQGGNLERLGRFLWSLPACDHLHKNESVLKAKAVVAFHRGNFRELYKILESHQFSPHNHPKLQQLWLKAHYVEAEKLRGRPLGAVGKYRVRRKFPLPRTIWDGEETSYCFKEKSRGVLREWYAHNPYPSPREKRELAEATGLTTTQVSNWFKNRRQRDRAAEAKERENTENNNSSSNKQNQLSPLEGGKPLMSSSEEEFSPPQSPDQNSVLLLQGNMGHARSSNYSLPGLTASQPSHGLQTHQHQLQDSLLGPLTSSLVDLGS
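AlphaScreen with GST-Six1 and His-Eya2 (5X mix: 250 nM and 500 nM), glutathione donor and nickel acceptor beads; buffer 50 mM Tris pH 8.0, 300 mM NaCl, 1 mM TCEP; 1 h at 37 C in the dark.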
CtBP-E1A inh: CtBP/E1A binding inhibition. AlphaScreen GST-E1A/His-CtBP binding, 1536-well; active compounds read low. activity change, % (no concentration beside the values). 340,000 tested, 0.49% active; in the data active = activity change below about -65%; inconclusive = mostly about -30% to -63%
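GST-E1A and His-tagged CtBP (125 nM each as 5X stock) were preincubated with pin-transferred compound for 2 h at 37 °C in the dark, then glutathione donor and nickel acceptor beads were added for 1 h before AlphaScreen reading.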
BAZ2B inh: BAZ2B (human) inhibition; Potency, µM (titrated, usually from 114 µM), usual class: inhibitors; AlphaScreen BAZ2B-H3K14Ac peptide displacement; AID 504333; 360,000 tested, 4.4% active; also: nearly all actives have a fitted effect of over 60% in size
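AlphaScreen luminescence quantifies BAZ2B engagement of H3K14Ac peptide; the protein and biotinylated peptide are both at 50 nM final, buffer PBS pH 7.4 with 0.01% Tween-20, all steps at room temperature.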
HP1b binding inh: inhibitors of HP1-beta chromodomain binding to methylated histone tails; AID 540317; AlphaScreen HP1-beta / biotin-H3K9me3 peptide binding; 390,000 tested, 0.56% active; Potency, µM (top dose mostly 114 µM), usual class: inhibitors; also: nearly all actives have a fitted effect of over 70% in size
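AlphaScreen: HP1-beta (50 nM) preformed 30 min with biotin-H3(1-18)K9me3 peptide (50 nM) in PBS pH 7.4, 0.01% Tween-20. Compound added for 30 min at RT, then streptavidin donor/nickel chelate acceptor beads (10 ug/mL) for 30 min.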
Each line names hits and unclear results; the compound was inactive in the other large screens. Sampled rows, rich in hits. Any-hit rate of the full collection: about 10%. Unless noted, calls follow the shape of the dose curve; as a rule, active = well fitted inhibition curve with a large enough effect; inconclusive = small, poorly fitted or top-dose-only effect; inactive = no such curve, though single readings can be large or run the other way.

Cc1ccc(-c2cc(-c3ccccc3)nc(N)c2C#N)o1	G9a inh inconclusive, BAZ2B inh inconclusive
CCCCCNC(=O)C(=O)C1C(=O)Nc2ccccc21 (centres undefined)	JMJD2A Tudor inh inconclusive, BAZ2B inh 79.4µM (no result: G9a inh)
COC(=O)c1ccc(Cn2c(C)cc(C)[n+]2C)o1	G9a inh inconclusive, JMJD2A Tudor inh 40µM, BAZ2B inh inconclusive
Cc1nc(NC(=O)c2ccco2)sc1-c1csc(Nc2ccc(Cl)cc2)n1	JMJD2A Tudor inh inconclusive, BAZ2B inh inconclusive (no result: CtBP-E1A inh)
O=C(CSc1ccc(-c2ccccn2)nn1)NC1CCCC1	JMJD2A Tudor inh 3.2µM, Six1-Eya2 blk -88, CtBP-E1A inh -76, BAZ2B inh 3.2µM
Cc1ccc(-c2nnc(N(C)C(=O)C3CCCO3)s2)cn1 (centres undefined)	G9a inh 44.7µM, BAZ2B inh inconclusive
CC(C)c1ccc(NC(=O)C(C)N(c2ccccc2)S(C)(=O)=O)cc1 (centres undefined)	G9a inh inconclusive (no result: Six1-Eya2 blk, CtBP-E1A inh)
Cc1nc(-c2ccc(S(=O)(=O)Nc3cc(Cl)ccc3C)cc2)co1	none (no result: Six1-Eya2 blk, CtBP-E1A inh)
CC1CCCCN1C(=O)CSc1nnc(-c2ccccc2Cl)o1 (centres undefined)	G9a inh 13µM (no result: Six1-Eya2 blk, CtBP-E1A inh)
CC1CCN(c2[nH]c(=S)c(C#N)c3c2CCCC3)CC1	G9a inh 32µM
O=C(Nc1ccc([N+](=O)[O-])c(NC(=O)C2CCCO2)c1)C1CCCO1 (centres undefined)	G9a inh inconclusive
COc1ccc(-n2c(Cc3cc(=O)[nH]c(=O)[nH]3)nnc2SCC(=O)NC2CCCC2)cc1	G9a inh inconclusive
COc1cccc(C(C)(O)c2nc(-c3csc4ccccc34)cs2)c1 (centres undefined)	none (no result: G9a inh, JMJD2A Tudor inh, BAZ2B inh, HP1b binding inh)
COC(=O)c1ccc(NC(=O)c2c(C(=O)Nc3ccccc3)sc3nc(C)cc(=O)n23)cc1	none (no result: CtBP-E1A inh)
COC(=O)C1=C(C)N(c2ccccc2)/C(=C/c2ccco2)C1=O	none (no result: G9a inh)
NC(N)=NCCCC(NC(=O)C(N)Cc1ccc(O)cc1)C(=O)O (centres undefined)	none (no result: JMJD2A Tudor inh, Six1-Eya2 blk, CtBP-E1A inh, BAZ2B inh, HP1b binding inh)
Cc1ccc(OCCOCCNC(C)(C)C)c([N+](=O)[O-])c1	G9a inh 14.1µM, JMJD2A Tudor inh 8.91µM, BAZ2B inh 79.4µM
COc1cccc(/C=C/C(=O)OCC(=O)Nc2cccc(S(=O)(=O)N3CCCCC3)c2)c1OC	G9a inh 70.8µM
Cc1cc(C)c(S(=O)(=O)N2CCCCC2)c(C)c1N(C)S(=O)(=O)c1ccccc1	none
NC(=O)N/N=C/c1ccc(N2CCOCC2)s1	G9a inh 3.2µM
CCCCN(CCCNC(=O)C1CCN(S(=O)(=O)N2CCOCC2)CC1)c1ccccc1	G9a inh 40µM, JMJD2A Tudor inh inconclusive
CCN(C(=O)CSc1nncs1)c1c(N)n(Cc2ccccc2)c(=O)[nH]c1=O	G9a inh 14µM
Cc1ccc(Cl)cc1-c1cc(C(=O)NCC2CCCCC2)[nH]n1	none (no result: G9a inh, JMJD2A Tudor inh, BAZ2B inh, HP1b binding inh)
CCOC(=O)c1c(S(=O)(=O)N2CCC(C(=O)N3CCN(c4ccccc4F)CC3)CC2)c(C)n(C)c1C	BAZ2B inh inconclusive (no result: Six1-Eya2 blk, CtBP-E1A inh)
N#CCCNc1ccc(OCCC#N)cc1	BAZ2B inh inconclusive
COc1ccc(C(CC(=O)NCc2ccc(Cl)cc2)N2Cc3ccccc3C2=O)cc1OC (centres undefined)	none (no result: Six1-Eya2 blk, CtBP-E1A inh)
CCS(=O)(=O)N1CCN(S(=O)(=O)c2ccc3ccccc3c2)CC1	none (no result: G9a inh)
c1ccc(-n2ncc3c(NCc4ccco4)ncnc32)cc1	G9a inh inconclusive, BAZ2B inh inconclusive
COc1ccc(CNC(=O)C(=O)NCc2cccnc2)cc1	none (no result: G9a inh)
COc1ccccc1OCC(=O)Nc1ccc(N2CCOCC2)cc1N1CCOCC1	G9a inh inconclusive, JMJD2A Tudor inh 89µM
CCC1CCC2(C1)N=C(Nc1nc3ccccc3o1)NC1=C2C(=O)CCC1 (centres undefined)	none (no result: G9a inh, Six1-Eya2 blk, CtBP-E1A inh, BAZ2B inh, HP1b binding inh)
COc1ccc(-c2noc(-c3ccccc3NC(=O)c3cc(OC)c(OC)c(OC)c3)n2)cc1	G9a inh inconclusive (no result: Six1-Eya2 blk, CtBP-E1A inh)
Cc1cccc(C)c1-n1c(C)cc(/C=C2\NC(=O)NC2=O)c1C	G9a inh inconclusive, JMJD2A Tudor inh 50µM, BAZ2B inh 40µM
COc1ccc(C(C#N)=C2C=CC(=NO)C(C)=C2Cl)cc1	JMJD2A Tudor inh 8.9µM, HP1b binding inh inconclusive (no result: G9a inh, BAZ2B inh)
CCOc1ccc(CN(C)C(=O)c2cccc(S(=O)(=O)N3CCCC3)c2)cc1OC	none (no result: CtBP-E1A inh)
C[C@@H]1C=C[C@](Cc2ccccc2)(C(=O)NCCc2c[nH]c3ccccc23)N1C(=O)c1ccccc1	G9a inh 50.1µM, JMJD2A Tudor inh inconclusive, BAZ2B inh inconclusive
